Data on eleven molecules can be found in PubChem BioAssay (NCATS).

Molecules are shown by their SMILES. Results filed as inconclusive are left out. The source made the active and inactive calls. The call rests on the fitted dose curve; in most records, active means well fitted inhibition curve with a large enough effect; inconclusive means small, poorly fitted or top-dose-only effect; inactive means flat fitted curve, though single readings scatter.

Assay [1] addresses Luciferin 4-monooxygenase (Photinus pyralis) (UniProt P08659). Briefly: Biochemical firefly luciferase enzyme assay for NPC (AID 624030).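 Further: purified P. pyralis luciferase at 10 nM with luciferin and ATP substrate; nearly all actives have a fitted effect of over 70% in size.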 The method in brief:
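Purified P. pyralis luciferase at 10 nM in 50 mM Tris Acetate (final), luminescence read within 5 minutes of enzyme addition to compounds. Activity normalised to PTC124 versus DMSO; concentration-response curves classed by r2, magnitude and activity.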

The subject of another assay is ATS95. Put plainly: qHTS profiling for inhibitors of Plasmodium falciparum proliferation (AID 504749). Further: nearly all actives have a fitted effect of over 60% in size. Further: potency means the concentration at half of the fitted maximal effect. Particulars: P. falciparum in erythrocytes, SYBR Green DNA, 72 h; series mostly up to 28.7 µM. The gist of the method:
(§1)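 Each compound contacts P. falciparum-infected red blood cells for 72 h at 37 C; lysis buffer (Tris, EDTA, saponin, Triton X, SYBR Green I) is added and fluorescence measured next morning; values normalized to controls.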

The subject of a further assay is CP185. The description is as above. Particulars: P. falciparum in erythrocytes, SYBR Green DNA, 72 h; series mostly up to 28.7 µM. The gist of the method: as §1
The subject of a further assay is CP237. The assay is described as above. Particulars: P. falciparum in erythrocytes, SYBR Green DNA, 72 h; series mostly up to 28.7 µM. The method in brief: as §1
A further assay deals with CP250. Described as above. Particulars: P. falciparum in erythrocytes, SYBR Green DNA, 72 h; series mostly up to 28.7 µM. The gist of the method: as §1
The next assay has as its system CP265. The assay is described as above. Particulars: P. falciparum in erythrocytes, SYBR Green DNA, 72 h; series mostly up to 28.7 µM. The gist of the method: as §1
The test system of another assay is CP268. The assay is described as above. To be noted: P. falciparum in erythrocytes, SYBR Green DNA, 72 h; series mostly up to 28.7 µM. The method in brief: as §1
The subject of a further assay is CP269. The description is as above. Particulars: P. falciparum in erythrocytes, SYBR Green DNA, 72 h; series mostly up to 28.7 µM. The gist of the method:
as §1

A further assay relates to CP305. The description is as above. Particulars: P. falciparum in erythrocytes, SYBR Green DNA, 72 h; series mostly up to 28.7 µM. The gist of the method: as §1
The next assay deals with CP329. The description is as above. Particulars: P. falciparum in erythrocytes, SYBR Green DNA, 72 h; series mostly up to 28.7 µM. The method in brief:
as §1

Another assay relates to CP335. The assay is described as above. Particulars: P. falciparum in erythrocytes, SYBR Green DNA, 72 h; series mostly up to 28.7 µM. The method in brief:
as §1

The next assay has as its system ECU. Described as above. Particulars: P. falciparum in erythrocytes, SYBR Green DNA, 72 h; series mostly up to 28.7 µM. The gist of the method:
as §1

Another assay concerns FAB9. The description is as above. Particulars: P. falciparum in erythrocytes, SYBR Green DNA, 72 h; series mostly up to 28.7 µM. The gist of the method: as §1
The test system of the next assay is JCK. The description is as above. To be noted: P. falciparum in erythrocytes, SYBR Green DNA, 72 h; series mostly up to 28.7 µM. The gist of the method:
as §1

The test system of a further assay is N140. Described as above. Particulars: P. falciparum in erythrocytes, SYBR Green DNA, 72 h; series mostly up to 28.7 µM. The method in brief: as §1
The next assay relates to P93_24. The assay is described as above. To be noted: P. falciparum in erythrocytes, SYBR Green DNA, 72 h; series mostly up to 28.7 µM. The gist of the method:
as §1

The next assay has as its system PC49. The assay is described as above. Particulars: P. falciparum in erythrocytes, SYBR Green DNA, 72 h; series mostly up to 28.7 µM. The method in brief: as §1
The next assay deals with SC27B. The assay is described as above. Particulars: P. falciparum in erythrocytes, SYBR Green DNA, 72 h; series mostly up to 28.7 µM. The gist of the method:
as §1

The test system of a further assay is TAB113. The description is as above. To be noted: P. falciparum in erythrocytes, SYBR Green DNA, 72 h; series mostly up to 28.7 µM. The gist of the method: as §1
The test system of the next assay is TAB165. Described as above. Particulars: P. falciparum in erythrocytes, SYBR Green DNA, 72 h; series mostly up to 28.7 µM. The gist of the method: as §1

Luciferin 4-monooxygenase (Photinus pyralis), sequence (P08659 whole entry, looked up): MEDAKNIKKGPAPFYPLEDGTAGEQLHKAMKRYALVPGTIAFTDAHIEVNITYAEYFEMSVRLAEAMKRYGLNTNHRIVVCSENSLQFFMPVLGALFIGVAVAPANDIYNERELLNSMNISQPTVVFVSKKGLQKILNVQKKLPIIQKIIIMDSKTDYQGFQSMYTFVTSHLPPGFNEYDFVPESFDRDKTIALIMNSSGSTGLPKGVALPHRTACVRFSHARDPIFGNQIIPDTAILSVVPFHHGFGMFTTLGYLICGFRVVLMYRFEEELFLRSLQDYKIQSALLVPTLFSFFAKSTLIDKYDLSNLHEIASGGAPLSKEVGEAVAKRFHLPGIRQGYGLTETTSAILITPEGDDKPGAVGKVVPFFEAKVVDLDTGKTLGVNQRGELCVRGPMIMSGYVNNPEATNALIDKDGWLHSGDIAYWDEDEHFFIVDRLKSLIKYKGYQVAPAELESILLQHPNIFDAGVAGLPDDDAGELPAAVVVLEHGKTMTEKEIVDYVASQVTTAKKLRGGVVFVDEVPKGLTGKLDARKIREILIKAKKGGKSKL

For `OC[C@@H](O)[C@H]1O[C@@H]2OC(C(Cl)(Cl)Cl)O[C@H]2[C@H]1O` (stereo partly drawn), the Potency result (in assay [1]; in the assay on ATS95; in the assay with CP185; with CP237; in the assay with CP250; in the assay with CP265) was “inactive” each time. The Potency entry in the assay with CP268, in the assay with CP269, in the assay on CP305, in the assay on CP329, in the assay with CP335 and in the assay with ECU was “inactive” throughout. The Potency entry in the assay with FAB9, in the assay on JCK, in the assay with N140, in the assay on P93_24, in the assay on PC49 and in the assay with SC27B was “inactive” each time. The Potency entry in the assay with TAB113 and with TAB165 was “inactive” in each case.

For `C[C@@H](N)[C@@H](O)c1ccc(O)c(O)c1`, the Potency entry (in assay [1]; with ATS95; in the assay on CP185; with CP237; in the assay with CP250; in the assay with CP265) was “inactive” each time. Moreover, the Potency entry in the assay on CP268, in the assay on CP269, with CP305, with CP329, in the assay with CP335 and in the assay with ECU was “inactive” each time. Also, the Potency result in the assay with FAB9, in the assay on JCK, in the assay on N140, in the assay on P93_24, in the assay on PC49 and in the assay with SC27B was “inactive” throughout. The Potency entry with TAB113 and in the assay on TAB165 was “inactive” each time.

Regarding `C[C@]12C=CC(=O)C=C1CC[C@@H]1C2CC[C@]2(C)OC(=O)CCC12` (stereo partly drawn), the Potency result (in [1]; in the assay on ATS95; in the assay with CP185; in the assay with CP237; in the assay on CP250; in the assay on CP265) was “inactive” in each case. Besides, the Potency result with CP268, in the assay on CP269, in the assay on CP305, in the assay on CP329, with CP335 and in the assay on ECU was “inactive” in each case. The Potency result in the assay with FAB9, in the assay with JCK, in the assay on N140, in the assay with P93_24, in the assay on PC49 and with SC27B was “inactive” throughout. The Potency entry in the assay on TAB113 and in the assay on TAB165 was “inactive” in each case.

Regarding `C[C@]12CCC3C(CCC4=C(Cl)C(=O)CC[C@@]43C)C1CCC2O` (stereo partly drawn), the Potency entry (in assay [1]; in the assay on ATS95; in the assay with CP185; in the assay on CP237; with CP250; in the assay with CP265) was “inactive” throughout. In addition, the Potency result with CP268, with CP269, with CP305, with CP329, with CP335 and in the assay on ECU was “inactive” in each case. The Potency result with FAB9, in the assay on JCK, in the assay with N140, in the assay on P93_24, in the assay on PC49 and with SC27B was “inactive” in each case. Also, the Potency entry in the assay with TAB113 and in the assay on TAB165 was “inactive” throughout.

Consider `CCCCCc1cc(O)c2c(c1)OC(C)(C)C1CC=C(C)CC21` (stereo not drawn), for which, in assay [1], the Potency result is “inactive”. The Potency is 3.16 µM (active) in the assay on ATS95; 6.31 µM (active) with CP185; 1.78 µM (active) with CP237; 7.08 µM (active) in the assay on CP250; 3.55 µM (active) with CP265; 6.01 µM (active) with CP268. The Potency in the assay with CP269 was 4.78 µM (active); in the assay with CP305 it was 12 µM (active); with CP329, 9.53 µM (active); in the assay on CP335, 3.38 µM (active); in the assay on ECU, 2 µM (active); with JCK it was 11.2 µM (active). Besides, the Potency with N140 is 1.12 µM (active); in the assay with P93_24 it was 2.51 µM (active); in the assay on PC49, 4.47 µM (active); in the assay on SC27B it was 2 µM (active); in the assay on TAB113, 2 µM (active); with TAB165 it was 2 µM (active).

Consider `O=C1CC2OCC=C3CN4CC[C@]56c7ccccc7N1C5C2[C@H]3C[C@H]46` (stereo partly drawn), for which the values for the Potency in the assay with CP237 and in the assay with CP335 were 5.01 µM (active) and 5.36 µM (active), respectively. The Potency result in the assay on FAB9 and in the assay with PC49 was “inactive” throughout.

`CCC/C=C/C=C/C(=O)OC1/C(=C/C(=O)OC)CC2CC(C(C)O)OC(=O)CC(O)CC3CC(OC(C)=O)C(C)(C)C(O)(CC4C/C(=C/C(=O)OC)CC(/C=C\C(C)(C)C1(O)O2)O4)O3` (stereo not drawn): the Potency entry in [1] was “inactive”. Besides, the Potency in the assay with ATS95 is 2.51 µM (active); in the assay with CP185, 1 µM (active); in the assay on CP237, 2.82 µM (active); in the assay on CP250 it was 1 µM (active); in the assay on CP265, 1.41 µM (active); in the assay with CP268, 1.35 µM (active). In addition, the Potency in the assay on CP269 was 1.51 µM (active); with CP305 it was 1.9 µM (active); in the assay with CP329, 1.9 µM (active); in the assay with CP335 it was 1.9 µM (active); in the assay on ECU, 1.26 µM (active); in the assay on FAB9, 2.24 µM (active). Besides, the Potency was 3.16 µM (active) with JCK; 1.12 µM (active) in the assay on N140; 2.24 µM (active) with P93_24; 1.26 µM (active) with PC49; 2.51 µM (active) with SC27B; 1.78 µM (active) with TAB113. Moreover, the Potency with TAB165 was 1.41 µM (active).

`CCCCCC(O)C1C(=O)OC(C)C(O)\C=C/C=C\C=C/C=C\C=C(\C)C(O)C(O)C(O)CC(O)CC(O)CC(O)CC(O)CC1O` (stereo not drawn): the Potency result (in [1]; in the assay on ATS95; in the assay with CP185; in the assay with CP237; in the assay on CP250; in the assay on CP265) was “inactive” each time. Moreover, the Potency result in the assay on CP268, with CP269, in the assay with CP305, in the assay with CP329, in the assay with CP335 and in the assay on ECU was “inactive” throughout. Also, the Potency result in the assay on FAB9, in the assay with JCK, in the assay on N140, with P93_24, in the assay with PC49 and in the assay with SC27B was “inactive” in each case. The Potency entry with TAB113 and with TAB165 was “inactive” throughout.

With `COc1ccc2c3c1O[C@H]1[C@@H](O)C=C[C@H]4C(C2)NCCC341` (stereo partly drawn), the Potency result (in [1]; with ATS95; in the assay on CP185; with CP237; in the assay on CP250; in the assay with CP265) was “inactive” in each case. The Potency entry with CP268, in the assay on CP269, with CP305, in the assay with CP329, with CP335 and in the assay on ECU was “inactive” in each case. Moreover, the Potency result with FAB9, in the assay on JCK, in the assay with N140, in the assay with P93_24, in the assay with PC49 and in the assay on SC27B was “inactive” throughout. In addition, the Potency result in the assay on TAB113 and with TAB165 was “inactive” each time.

`OCC(O)[C@H]1O[C@@H]2O[C@H](C(Cl)(Cl)Cl)O[C@@H]2[C@H]1O` (stereo partly drawn): the Potency entry (in assay [1]; in the assay on ATS95; in the assay on CP185; in the assay on CP237; in the assay with CP250; in the assay on CP265) was “inactive” in each case. For the same molecule, the Potency result in the assay on CP268, in the assay on CP269, with CP305, in the assay on CP329, in the assay on CP335 and in the assay with ECU was “inactive” each time. In addition, the Potency entry in the assay on FAB9, in the assay on JCK, with N140, with P93_24, in the assay on PC49 and with SC27B was “inactive” each time. In addition, the Potency entry with TAB113 and in the assay on TAB165 was “inactive” in each case.

Consider `C=CC[N+]1(C)CCC23c4c5ccc(O)c4O[C@H]2C(=O)CC[C@@]3(O)C1C5` (stereo partly drawn), for which the Potency result (in assay [1]; in the assay on ATS95; with CP185; in the assay with CP237; in the assay with CP250; with CP265) was “inactive” each time. Moreover, the Potency result in the assay on CP268, in the assay on CP269, in the assay with CP305, with CP329, in the assay on CP335 and in the assay with ECU was “inactive” throughout. The Potency result in the assay on FAB9, with JCK, in the assay with N140, in the assay with P93_24, in the assay on PC49 and in the assay with SC27B was “inactive” throughout. The Potency entry with TAB113 and with TAB165 was “inactive” throughout.
